Results filed as inconclusive are left out. Active and inactive are the calls of the source. The call rests on the fitted dose curve; in most records, active means well fitted cell-killing curve with a large enough effect; inconclusive means small, poorly fitted or top-dose-only effect; inactive means flat fitted curve, though single readings scatter.
Assay: Cell Viability - LYMP2-018 (AID 985);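 further: compound exposure lasted 24 hr at 37 °C; nearly all actives have a fitted effect of over 50% in size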;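 on activity change, negative = cytotoxicity: plate controls were DMSO only for no effect and tetraoctylammonium bromide at 92 µM for full effect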
Details: LYMP2-018 lymphoblastoid cells, viability (qHTS); series mostly up to 92.2 µM; activity change, negative = cytotoxicity: at the top concentration
Source text: NIH Chemical Genomics Center [NCGC]
NIH Molecular Libraries Screening Centers Network [MLSCN]
National Institutes of Environmental Health Sciences [NIEHS]
National Toxicology Program [NTP]
We have developed a 1536-well cell-based assay for quantitative high throughput screening (qHTS) against a number of cell lines to determine in vitro cytotoxicity of small molecules. This particular assay uses a human lymphoblastoid cell line (LYMP2-018) purchased from Coriell Institute for Medical Research.
NCGC Assay Protocol Summary:
The CellTiter-Glo luminescent cell viability assay (Promega) is a homogeneous method to measure the number of viable cells in culture. The end point readout of this assay is based on quantitation of intracellular ATP, an indicator of metabolic activity, using the luciferase reaction. Luciferase catalyzes the oxidation of beetle Luciferin to oxyluciferin and light in the presence of ATP. The luminescent signal is proportional to amount of ATP present.
Using the CellTiter-Glo luminescent cell viability assay, the amount of cellular ATP was measured in the lymphoblastoid cell line with complete culture medium following compound treatment for 24 hours. The assay was performed in opaque white Kalypsys 1536-well plates. In the screen, tetraoctylammonium bromide was used as positive control. Library compounds were measured for their ability to cause acute toxicity in the cell line, as reflected by a decrease in intracellular ATP levels, in a concentration-dependent manner. […] AC50 values were determined from concentration-response data modeled with the standard Hill equation.
qHTS protocol for CellTiter Glo lymphoblastoid cellular assay
[Step] [Parameter] [Value] [Description]
1. Reagent; 5 uL; 2500 lymphoblastoid cells/well
2. Time; 5 hr; 37 C incubation
4. Controls; 23 nL; Tetraoctylammonium bromide 6.4pM to 92 uM
5. Time; 24 hr; 37 C incubation
6. Reagent; 5 uL; CellTiter Glo reagent
7. Time; 30 min; Room Temperature
8. Detection; Luminescence; Viewlux plate reader
Keywords: cell viability, cytotoxicity, lymphoblastoid cell line, luminescence, NTPHTS, NTPHTS_NCGC, NIEHS, DSSTox, MLSMR, MLSCN, NIH Roadmap, qHTS, NCGC
Potency means the concentration at half of the fitted maximal effect.

Row | Structure (SMILES) | activity change, negative = cytotoxicity | Potency
1 | C1=CC2C3C=CC(C3)C2C1 (centres undefined) | -1.94% (inactive) | –
2 | Cc1cc(C(C)(C)C)c(O)c(C(C)(C)C)c1 | 10% (inactive) | –
3 | Nc1cccc2c(N)cccc12 | -15.3% (inactive) | –
4 | O=C(c1ccccc1)c1ccccc1 | -10.8% (inactive) | –
5 | Oc1ccccc1 | -8.75% (inactive) | –
6 | CCCCCCCCCCCCCCCC[n+]1ccccc1 | – | 12.6 µM (active)
7 | CC(C)(c1ccc(O)cc1)c1ccc(O)cc1 | – | inactive
8 | CCCC(=O)c1cc(O)c(O)cc1O | -15% (inactive) | –
9 | Nc1ccc(O)cc1 | – | 39.8 µM (active)
10 | c1ccc2occc2c1 | -0.187% (inactive) | –
11 | Nc1c2ccccc2nc2ccccc12 | – | 12.6 µM (active)
12 | CCCCC(CC)COC(=O)c1ccccc1C(=O)O (centres undefined) | -4.5% (inactive) | –
13 | OCc1c[nH]c2ccccc12 | -10.7% (inactive) | –
14 | Cc1ccc(O)cc1 | -20.9% (inactive) | –
15 | O=C(NO)c1ccccc1 | -20.2% (inactive) | –
16 | CC(C)C(C)(C)C(C)(C)C(C)(C)S | -7.42% (inactive) | –
17 | COc1cc(C=O)ccc1O | -17.2% (inactive) | –
18 | O=C(Oc1ccccc1)c1ccccc1O | -5.21% (inactive) | –
19 | Brc1ccccc1-c1ccccc1 | 2.8% (inactive) | –

From PubChem BioAssay (NCATS)
